A short description of assay [1]: yeast TOR pathway RPL19A-GFP modulators, primary screen, cell-based, S. cerevisiae, multiplex flow cytometry (AID 1862; in the data active = percent of DMSO control GFP below about 86%;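 note: lower values mimic rapamycin by blocking the RPL19A rise seen in DMSO cells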). Particulars: S. cerevisiae RPL19A-GFP strain, flow cytometry fluorescence, 3 h; at 10 µM; stronger effect = lower value.
Assay [2] is described as follows: modulators of MEP2-GFP levels in yeast, primary screen, S. cerevisiae, multiplex flow cytometry (AID 1867;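 active = GFP response, as percent of the DMSO control, above the screen-wide mean plus 3 SD, about 139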;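 note: median GFP channel fluorescence of barcode-gated MEP2-GFP cells measured by flow cytometry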). Particulars: S. cerevisiae MEP2-GFP strain, 3 h, at 10 µM, stronger effect = higher value, 100% means same as DMSO wells.
Assay [3] in a line: modulators of CIT2-GFP expression in yeast, primary screen, S. cerevisiae, GFP fusion, multiplex flow cytometry (AID 1870;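 active = percent response above a set limit, the screen-wide mean plus 3 SD, cut at about 130% in these data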;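 note: barcoded CIT2-GFP strain pooled with four other GFP strains with rapamycin as positive control; median GFP fluorescence per well over plate mean of DMSO wells so 100% = DMSO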). As to conditions: 3 h, at 10 µM, stronger effect = higher value.
Assay [4] in a line: modulators of LAP4-GFP expression in yeast, primary screen, S. cerevisiae, multiplex flow cytometry (AID 1873;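 active = GFP signal, as percent of the solvent control, above the screen mean plus 3 SD, about 149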). Particulars: 3 h, at 10 µM, stronger effect = higher value.
Assay [5] is described as follows: modulators of AGP1-GFP expression in yeast TOR pathway, primary screen, cell-based, multiplex flow cytometry, S. cerevisiae (AID 1887;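 active = GFP signal above the screen-wide mean plus 3 SD, that is over about 124.5% of the solvent control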;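 note: AGP1-GFP fusion strain of S. cerevisiae within a five-strain barcoded multiplex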). Particulars: 3 h, at 10 µM, stronger effect = higher value. A general note: A flow cytometer gives signals particle by particle.
Assay [6] is described as follows: inhibitors of CD8+ T cell-vesicle binding, pilot screen, LFA-1/ICAM-1 modulator project, MLPCN validation set, flow cytometry (AID 2523;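 active = response below a set limit, under 55% cells CD8-positive and vesicle-bound, and CD8 cells' 90th-percentile brightness under 279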;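 for vesicle binding response: mean PE anti-B7-1 fluorescence of CD8+ cells relative to row control; 100% = QL9-loaded vesicles with DMSO vehicle in the same plate row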). Particulars: 2C mouse CD8+ T cells, at 7 µM, stronger effect = lower value; double positive events: measured here: CD8+/vesicle+ event percentage.
Assay [7] has as its target Integrin beta-1 (Homo sapiens) + Integrin alpha-4 (Homo sapiens) (UniProt P13612+P05556). Put plainly: inhibition of HUTS-21 binding to VLA-4, pilot screen, VLA-4 allosteric modulator project, U937 cells, HUTS-21 mAb, flow cytometry, validation set (AID 2674;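 active = inhibition above 50%, about 3 SD of the validation set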;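 note: antibody binding induced by the VLA-4 ligand LDV present at three times its Kd; 0% = LDV ligand with antibody and no compound and 100% = antibody without LDV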). As to conditions: HUTS-21 LIBS mAb binding, at 6.7 µM, stronger effect = higher value, binding induced by LDV ligand.
Assay [8] in a line: superoxide lowering in aged yeast cells, pilot screen, validation compound set (AID 2706;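 active = superoxide response below 65% of plate, a cut near 3 SD across the whole screen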;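 note: yeast exposed to compound for one week at 30 degrees C before staining; 100% = mean of all compound wells on the same plate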). Particulars: S. cerevisiae aging, superoxide DHE fluorescence; at 10 µM; stronger effect = lower value.
In assay [9] the target is Beta-adrenergic receptor kinase 1 (Homo sapiens) (UniProt P25098). Briefly: GRK2 binders displacing RNA aptamer, biochemical, validation, human GRK2, bead flow cytometry (AID 488806). As to conditions: bead-bound GRK2, FAM-aptamer displacement, at 10 µM, stronger effect = higher value.
Beta-adrenergic receptor kinase 1 (Homo sapiens), sequence (P25098 whole entry, looked up): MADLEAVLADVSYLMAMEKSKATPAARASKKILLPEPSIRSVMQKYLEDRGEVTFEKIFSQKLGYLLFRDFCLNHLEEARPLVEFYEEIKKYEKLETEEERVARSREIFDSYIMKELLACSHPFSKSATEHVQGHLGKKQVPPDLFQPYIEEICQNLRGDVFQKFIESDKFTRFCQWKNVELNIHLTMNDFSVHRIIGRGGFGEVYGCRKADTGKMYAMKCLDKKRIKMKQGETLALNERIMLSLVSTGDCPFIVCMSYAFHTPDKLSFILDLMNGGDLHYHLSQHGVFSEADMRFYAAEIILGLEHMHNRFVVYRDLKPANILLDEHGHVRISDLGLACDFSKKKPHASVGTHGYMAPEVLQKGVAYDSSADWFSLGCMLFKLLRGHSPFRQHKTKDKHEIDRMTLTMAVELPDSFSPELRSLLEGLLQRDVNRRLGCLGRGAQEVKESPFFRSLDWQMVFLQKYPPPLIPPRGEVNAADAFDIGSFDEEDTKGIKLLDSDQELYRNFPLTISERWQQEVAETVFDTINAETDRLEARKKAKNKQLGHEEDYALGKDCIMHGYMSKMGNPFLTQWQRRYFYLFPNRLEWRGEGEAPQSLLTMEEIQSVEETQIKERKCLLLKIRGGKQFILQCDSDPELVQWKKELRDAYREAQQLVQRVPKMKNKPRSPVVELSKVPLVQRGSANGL
Assay [10] concerns the target Beta-2 adrenergic receptor (Homo sapiens) (UniProt P07550). Put plainly: beta2AR agonists driving receptor internalization, pilot screen, cell-based, FAP fluorogen, flow cytometry, validation set (AID 504459;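 active = percent response above 42, roughly 3 SD of non-fluorescent test compounds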;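 note: agonist-driven loss of surface beta2AR via internalization measured by FAP dye flow cytometry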). As to conditions: Am2.2-beta2AR cells, FAP surface receptor flow cytometry; at 10 µM; stronger effect = higher value.
For assay [11], the target named is AP-2 complex subunit beta (Homo sapiens) (UniProt P63010). Briefly: inhibitors of arrestin peptide binding to AP2, pilot screen, biochemical, validation set, GST-AP2 beads, flow cytometry (AID 504541;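 active = inhibition above 54%, about 3 SD of non-fluorescent compounds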;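 note: AP2 carries R879A mutation and is captured from E. coli lysate; bead-bound FITC arrestin peptide fluorescence measuring arrestin peptide binding to AP2; 0% = DMSO wells and 100% = excess unlabeled arrestin peptide control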). As to conditions: FITC arrestin peptide, at 10 µM, stronger effect = higher value, AP2 beta2 appendage fragment, R879A mutant.
AP-2 complex subunit beta (Homo sapiens), sequence (P63010 whole entry, looked up, the tested form may be a part, one chain of several): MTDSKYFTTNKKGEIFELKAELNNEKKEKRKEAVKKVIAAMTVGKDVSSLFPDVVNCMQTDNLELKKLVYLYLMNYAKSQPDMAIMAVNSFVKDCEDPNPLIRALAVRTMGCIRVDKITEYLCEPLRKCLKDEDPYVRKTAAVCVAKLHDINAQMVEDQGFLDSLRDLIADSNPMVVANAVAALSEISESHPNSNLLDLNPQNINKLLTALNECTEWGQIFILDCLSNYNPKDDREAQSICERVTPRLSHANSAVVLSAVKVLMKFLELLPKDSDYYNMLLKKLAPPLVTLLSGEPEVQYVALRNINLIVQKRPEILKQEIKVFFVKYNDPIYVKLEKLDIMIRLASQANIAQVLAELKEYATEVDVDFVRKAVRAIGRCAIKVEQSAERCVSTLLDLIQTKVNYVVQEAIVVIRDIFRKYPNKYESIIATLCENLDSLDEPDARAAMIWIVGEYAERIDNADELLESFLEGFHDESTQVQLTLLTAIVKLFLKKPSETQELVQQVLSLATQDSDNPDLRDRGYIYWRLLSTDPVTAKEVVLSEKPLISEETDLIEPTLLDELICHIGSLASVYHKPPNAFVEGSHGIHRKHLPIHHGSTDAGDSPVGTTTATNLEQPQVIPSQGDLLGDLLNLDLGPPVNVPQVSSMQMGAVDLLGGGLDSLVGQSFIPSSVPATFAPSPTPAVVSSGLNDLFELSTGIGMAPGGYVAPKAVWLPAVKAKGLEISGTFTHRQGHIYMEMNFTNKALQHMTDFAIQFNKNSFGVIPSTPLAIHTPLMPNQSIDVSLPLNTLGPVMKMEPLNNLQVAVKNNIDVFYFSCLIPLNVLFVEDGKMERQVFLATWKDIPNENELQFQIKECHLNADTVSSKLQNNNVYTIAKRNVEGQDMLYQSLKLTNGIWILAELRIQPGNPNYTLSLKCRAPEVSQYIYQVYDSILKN
Assay [12] is described as follows: yeast V-ATPase proton transport modulators, S. cerevisiae, pHLuorin, HTS validation (AID 504600; in the data active = response above about 15%;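 note: plate controls were DMSO for no effect and reference compound for full effect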). Particulars: S. cerevisiae pHLuorin cytosolic pH, at 10 µM, stronger effect = higher value.
Assay [13] concerns anti-desmoglein-3 scFv antibody binding to human DSG3. Put plainly: inhibitors of anti-DSG3 scFv binding to DSG3, pilot screen, biochemical, validation compound set, bead-based, flow cytometry (AID 588368;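 active = binding below the plate cutoff, the plate median minus 3 SD, with a reading above zero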;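 note: signal is the median channel fluorescence of bead-bound GFP antibody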). As to conditions: Protein G beads, DSG3-Fc, scFv-GFP binding, at 10 µM, stronger effect = lower value.
A short description of assay [14]: inhibitors of fungal efflux pumps CDR1, CDR2, MDR1, pilot screen, validation compound set, multiplex, phenotypic (AID 588506;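 active = efflux inhibition above 0.42, the validation set average plus 4 SD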;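 note: Nile Red retained in cells so higher fluorescence means more efflux inhibition; 0 = negative control wells and 1 = enniatin B 25 µM full block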). As to conditions: S. cerevisiae pump-expressing triplex, Nile Red efflux flow cytometry; at 10 µM; stronger effect = higher value; the pumps come from Candida albicans.
Assay [15] deals with ATP-binding cassette sub-family B member 6 (Homo sapiens) (UniProt Q9NP58). Briefly: ABCB6 transporter inhibitors, pilot screen, K562-ABCB6 cells, flow cytometry, validation set (AID 588550;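 active = inhibition above the screen-wide mean plus 3 SD, about 51%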;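 note: 0% = DMSO wells and 100% = benzethonium chloride 70 µM positive control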). As to conditions: K562-ABCB6 porphyrin accumulation, 1 h, at 10 µM, stronger effect = higher value.
ATP-binding cassette sub-family B member 6 (Homo sapiens), sequence (Q9NP58 whole entry, looked up): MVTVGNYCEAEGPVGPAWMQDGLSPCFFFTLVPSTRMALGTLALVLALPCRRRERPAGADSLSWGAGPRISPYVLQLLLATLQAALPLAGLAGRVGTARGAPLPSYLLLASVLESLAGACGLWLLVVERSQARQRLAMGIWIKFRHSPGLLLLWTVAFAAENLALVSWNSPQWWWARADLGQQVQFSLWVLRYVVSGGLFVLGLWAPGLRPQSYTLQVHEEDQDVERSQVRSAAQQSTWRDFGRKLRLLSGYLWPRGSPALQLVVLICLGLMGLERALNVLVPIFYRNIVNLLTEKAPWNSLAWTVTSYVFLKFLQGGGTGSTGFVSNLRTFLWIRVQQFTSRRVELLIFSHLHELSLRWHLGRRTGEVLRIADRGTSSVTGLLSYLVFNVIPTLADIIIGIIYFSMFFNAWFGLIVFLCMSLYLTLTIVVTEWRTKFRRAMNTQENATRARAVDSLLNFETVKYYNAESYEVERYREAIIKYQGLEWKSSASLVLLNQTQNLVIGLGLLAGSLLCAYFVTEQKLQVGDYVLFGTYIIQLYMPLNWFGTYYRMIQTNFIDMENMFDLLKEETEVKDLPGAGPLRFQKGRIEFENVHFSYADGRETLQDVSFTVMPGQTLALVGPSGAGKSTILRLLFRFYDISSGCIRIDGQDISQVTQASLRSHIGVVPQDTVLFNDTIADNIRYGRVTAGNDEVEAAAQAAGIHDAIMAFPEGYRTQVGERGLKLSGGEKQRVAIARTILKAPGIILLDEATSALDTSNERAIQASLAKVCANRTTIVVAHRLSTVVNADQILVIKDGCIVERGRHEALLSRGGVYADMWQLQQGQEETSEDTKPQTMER
Assay [16] can be described thus: promoters of myeloid differentiation in arrested cells, primary screen, cell-based, GFP/MAC1 double positive, flow cytometry, validation set (AID 588685;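 active = differentiation response of at least 50%, scaled between solvent and reference control, from cells with both markers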;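 note: compound exposure lasts four days before antibody staining and flow analysis; 0% = DMSO wells and 100% = 5 µM fulvestrant positive control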). Particulars: ER-HoxA9 marrow cells, stronger effect = higher value, normalized: vehicle 0, fulvestrant 100.

SMILES strings stand for the structures. Results filed as inconclusive are left out. Calls of active or inactive are those of the source.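 Rule for the calls, unless noted: active = aptamer binding inhibition above 30%, about 3 SD of noise from non-fluorescent compounds; inactive = inhibition at or below 30%.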

Beta-2 adrenergic receptor (Homo sapiens), sequence (P07550 whole entry, looked up): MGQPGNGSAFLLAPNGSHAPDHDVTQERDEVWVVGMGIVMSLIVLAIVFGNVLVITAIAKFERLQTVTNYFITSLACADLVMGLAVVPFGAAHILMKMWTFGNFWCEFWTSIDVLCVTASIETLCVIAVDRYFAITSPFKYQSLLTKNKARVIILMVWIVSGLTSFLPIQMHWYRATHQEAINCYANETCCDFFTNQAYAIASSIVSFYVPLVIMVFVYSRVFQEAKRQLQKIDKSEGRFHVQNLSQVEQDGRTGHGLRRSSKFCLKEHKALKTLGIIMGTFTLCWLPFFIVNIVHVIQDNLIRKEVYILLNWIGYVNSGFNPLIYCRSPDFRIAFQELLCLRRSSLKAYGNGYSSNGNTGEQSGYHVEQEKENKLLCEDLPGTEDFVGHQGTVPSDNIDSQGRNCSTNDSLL
Integrin beta-1 (Homo sapiens) + Integrin alpha-4 (Homo sapiens), sequence (P05556 whole entry, looked up): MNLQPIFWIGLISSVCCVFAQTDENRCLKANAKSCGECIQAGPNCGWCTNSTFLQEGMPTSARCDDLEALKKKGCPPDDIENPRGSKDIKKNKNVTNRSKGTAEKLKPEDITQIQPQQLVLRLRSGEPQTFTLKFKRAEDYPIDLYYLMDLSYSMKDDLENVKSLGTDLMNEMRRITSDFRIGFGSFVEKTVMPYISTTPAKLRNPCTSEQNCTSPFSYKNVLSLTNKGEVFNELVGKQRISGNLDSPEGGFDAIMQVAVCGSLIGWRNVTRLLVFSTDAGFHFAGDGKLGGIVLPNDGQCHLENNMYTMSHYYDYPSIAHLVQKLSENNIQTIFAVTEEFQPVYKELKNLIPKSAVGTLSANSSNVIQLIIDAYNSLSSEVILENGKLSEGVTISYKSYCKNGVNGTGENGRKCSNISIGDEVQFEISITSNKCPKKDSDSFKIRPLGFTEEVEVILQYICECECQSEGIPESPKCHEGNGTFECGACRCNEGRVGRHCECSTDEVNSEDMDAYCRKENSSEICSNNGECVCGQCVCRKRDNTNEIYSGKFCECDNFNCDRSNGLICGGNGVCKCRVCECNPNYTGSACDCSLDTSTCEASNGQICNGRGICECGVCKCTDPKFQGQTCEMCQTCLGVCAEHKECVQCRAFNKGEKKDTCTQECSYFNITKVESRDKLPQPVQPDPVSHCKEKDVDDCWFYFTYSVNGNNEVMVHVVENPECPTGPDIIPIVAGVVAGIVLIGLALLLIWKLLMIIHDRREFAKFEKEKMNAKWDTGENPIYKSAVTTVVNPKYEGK
Integrin beta-1 (Homo sapiens) + Integrin alpha-4 (Homo sapiens), sequence (P13612 whole entry, looked up): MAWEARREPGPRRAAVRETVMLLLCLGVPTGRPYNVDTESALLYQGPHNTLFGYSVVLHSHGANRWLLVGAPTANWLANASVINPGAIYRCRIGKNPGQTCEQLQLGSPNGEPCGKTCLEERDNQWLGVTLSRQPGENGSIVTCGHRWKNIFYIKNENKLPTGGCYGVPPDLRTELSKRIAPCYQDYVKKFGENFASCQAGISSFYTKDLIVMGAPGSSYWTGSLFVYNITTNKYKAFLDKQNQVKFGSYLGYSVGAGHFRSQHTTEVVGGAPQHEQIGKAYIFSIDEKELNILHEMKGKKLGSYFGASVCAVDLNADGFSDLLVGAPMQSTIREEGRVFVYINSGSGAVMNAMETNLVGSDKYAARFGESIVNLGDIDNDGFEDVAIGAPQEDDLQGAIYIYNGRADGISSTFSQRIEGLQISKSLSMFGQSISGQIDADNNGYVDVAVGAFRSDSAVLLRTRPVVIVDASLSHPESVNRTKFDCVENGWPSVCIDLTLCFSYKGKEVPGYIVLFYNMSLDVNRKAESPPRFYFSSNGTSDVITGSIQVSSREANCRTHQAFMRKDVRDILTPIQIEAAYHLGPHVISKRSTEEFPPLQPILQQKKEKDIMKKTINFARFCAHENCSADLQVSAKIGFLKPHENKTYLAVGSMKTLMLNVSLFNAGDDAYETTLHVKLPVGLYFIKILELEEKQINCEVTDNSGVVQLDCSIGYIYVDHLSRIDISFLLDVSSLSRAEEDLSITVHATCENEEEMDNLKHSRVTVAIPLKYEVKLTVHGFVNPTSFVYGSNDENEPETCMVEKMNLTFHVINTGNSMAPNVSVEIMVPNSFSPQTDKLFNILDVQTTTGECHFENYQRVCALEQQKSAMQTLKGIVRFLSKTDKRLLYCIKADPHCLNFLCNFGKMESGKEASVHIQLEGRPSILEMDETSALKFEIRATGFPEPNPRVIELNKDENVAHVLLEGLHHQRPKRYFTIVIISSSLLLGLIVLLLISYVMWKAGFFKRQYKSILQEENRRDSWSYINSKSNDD

What is called inhibition is the drop in the measured response relative to a control, in per cent. Take `CCOC(=O)c1ncn2c1CN(C)C(=O)c1cc(F)ccc1-2`: in assay [1], the percent of DMSO control GFP was 101% (inactive). Further, the GFP response vs DMSO in [2] is 96.6% (inactive); in assay [4], 107% (inactive). In addition, the percent response of DMSO control in assay [3] was 96.5% (inactive). Besides, the GFP response, % of DMSO in assay [5] is 105% (inactive). In assay [6], the double positive events was 58.4%. In addition, the vesicle binding response in assay [6] is 200% (inactive). For the same molecule, the inhibition in [7] is 8.29% (inactive); in assay [11], -0.66% (inactive); in assay [15], 0% (inactive). The superoxide response (% of plate) in [8] is 115% (inactive). For the same molecule, the aptamer binding inhibition in [9] was 1% (inactive). Moreover, the response in [10] is 3.78% (inactive); in assay [12] it was 2.2% (inactive). Moreover, the binding (% of control) in assay [13] is 97.7% (inactive). For the same molecule, in assay [14], the efflux inhibition (fraction of control) was -0.025 (inactive). In addition, the differentiation response in assay [16] was 7.13% (inactive).
On to `Fc1ccc(C(c2ccc(F)cc2)N2CCN(C/C=C/c3ccccc3)CC2)cc1`, for which the percent of DMSO control GFP in assay [1] was 94.6% (inactive). The GFP response vs DMSO was 131% (inactive) in assay [2] and 80.9% (inactive) in assay [4]. The percent response of DMSO control in assay [3] is 104% (inactive). Further, the GFP response, % of DMSO in [5] is 97% (inactive). In addition, in [6], the double positive events was found to be 56.3%. Moreover, the vesicle binding response in [6] was 215% (inactive). For the same molecule, the inhibition in [7] was -1.3% (inactive); in assay [11], 2.83% (inactive); in [15] it was 1% (inactive). In assay [8], the superoxide response (% of plate) is 108% (inactive). For the same molecule, the aptamer binding inhibition in [9] is 4% (inactive). For the same molecule, the response in assay [10] was 6.79% (inactive); in [12] it was -0.13% (inactive). Besides, the binding (% of control) in assay [13] was 110% (inactive). In addition, in assay [14], the efflux inhibition (fraction of control) was -0.02 (inactive). The differentiation response in assay [16] is 4.09% (inactive).
On to `C=CC1=C(C(=O)O)N2C(=O)C(NC(=O)Cc3ccccc3)C2SC1` (stereo not given), for which the percent of DMSO control GFP in [1] was 101% (inactive). Also, the figures for the GFP response vs DMSO in assay [2] and in assay [4] were 103% (inactive) and 82.8% (inactive), respectively. Moreover, the percent response of DMSO control in assay [3] is 105% (inactive). The GFP response, % of DMSO in assay [5] was 100% (inactive). In [6], the double positive events came to 62%. Also, the vesicle binding response in [6] was 134% (inactive). Besides, the inhibition in assay [7] is 13.2% (inactive); in assay [11], 15.3% (inactive); in [15] it was 7% (inactive). In addition, the superoxide response (% of plate) in assay [8] is 96.1% (inactive). The aptamer binding inhibition in assay [9] is 86% (active). Moreover, the response in assay [10] is 0.41% (inactive); in [12] it was 1.11% (inactive). Besides, the binding (% of control) in assay [13] is 101% (inactive). Besides, the efflux inhibition (fraction of control) in assay [14] was 0.01 (inactive). Further, the differentiation response in assay [16] was -31.2% (inactive).
Take `Cc1ccc(N2CCN(C(=S)c3ccc(-c4cccc([N+](=O)[O-])c4)o3)CC2)cc1`: in [1], the percent of DMSO control GFP is 98.1% (inactive). Besides, the GFP response vs DMSO in assay [2] was 103% (inactive); in assay [4], 126% (inactive). Also, in assay [3], the percent response of DMSO control is 109% (inactive). In addition, the GFP response, % of DMSO in [5] was 124% (inactive). The same molecule displayed a double positive events in [6] of 61.7%. In assay [6], the vesicle binding response was 217% (inactive). Further, the inhibition in assay [7] was -4.52% (inactive); in [11] it was 1.79% (inactive); in assay [15] it was 3% (inactive). In addition, in assay [8], the superoxide response (% of plate) is 89.3% (inactive). In addition, the aptamer binding inhibition in assay [9] was 3% (inactive). The response is -41.3% (inactive) in assay [10] and -4.54% (inactive) in assay [12]. The binding (% of control) in assay [13] was 102% (inactive). For the same molecule, the efflux inhibition (fraction of control) in assay [14] was -0.13 (inactive). Moreover, the differentiation response in assay [16] is -9.91% (inactive).
`COC1CCN(C(=O)c2ccc(OC3CCN(Cc4ccccn4)CC3)cc2)CC1`: the percent of DMSO control GFP in assay [1] is 104% (inactive). Further, the GFP response vs DMSO in assay [2] is 109% (inactive); in assay [4] it was 114% (inactive). Further, the percent response of DMSO control in assay [3] was 104% (inactive). Further, the GFP response, % of DMSO in assay [5] was 110% (inactive). Besides, the double positive events in assay [6] was found to be 65%. For the same molecule, the vesicle binding response in assay [6] is 133% (inactive). Moreover, the inhibition in assay [7] is 9.13% (inactive); in assay [11], 26.3% (inactive); in [15], 8% (inactive). For the same molecule, the superoxide response (% of plate) in [8] was 89.2% (inactive). Besides, the aptamer binding inhibition in assay [9] was -2% (inactive). Also, the response is -2.71% (inactive) in assay [10] and -3.44% (inactive) in assay [12]. For the same molecule, the binding (% of control) in assay [13] was 103% (inactive). The efflux inhibition (fraction of control) in assay [14] is -0.17 (inactive). The differentiation response in assay [16] is -2.4% (inactive).

For the origin of these results see PubChem BioAssay.
